Test results as given in PubChem BioAssay AID1159580 (chemical genetic matrix, 2015).
Values joined by “and” are separate entries in the source; they are usually repeats but may differ in a detail not shown here. Equal values may be shown once. About 2,000 (36%) of roughly 5,500 compounds were called active. Not shown: some 18% with an inconclusive outcome. Rule as the data show it: active = normalized growth mostly below about 0.91 (no sharp cut-off); inconclusive = no clear call, values can overlap the other calls; inactive = mostly above about 0.92. Some of the results follow.

Assay: chemical genetic growth profiling, strain panel (AID 1159580);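 also: tested at 20 µM; growth read once vehicle control cultures reached saturation at 30 °C; 1 = growth at the plate median or of vehicle wells; lower values mean less growth of the strain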
Settings: S. cerevisiae deletion strains, growth OD

Measured: normalized growth

NC(N)=NC(=O)c1nc(Cl)c(N)nc1N
inactive: locus YAL013W, strain DEP1, hits give low values 0.935 | locus YAL021C, strain ccr4, hits give low values 0.977 | locus YAL026C, strain drs2, hits give low values 1.01 | locus YAL030W, strain snc1, hits give low values 1.01 | locus YAL040C, strain CLN3, hits give low values 1 | locus YBL061C, strain skt5, hits give low values 1.04 | locus YBR009C, strain hhf1, hits give low values 1.01 | locus YBR021W, strain FUR4, hits give low values 0.86 | locus YBR023C, strain chs3, hits give low values 1.04 | locus YBR171W, strain sec66, hits give low values 1.02 | locus YBR229C, strain ROT2, hits give low values 1 | locus YBR231C, strain swc5, hits give low values 1.02 | locus YBR279W, strain paf1, hits give low values 1.01 | locus YCL011C, strain gbp2, hits give low values 0.998 | locus YCL016C, strain dcc1, hits give low values 0.997 | locus YCL029C, strain bik1, hits give low values 1.02 | locus YCL061C, strain MRC1 (second series), hits give low values 0.995 | locus YCL061C, strain MRC1, hits give low values 1.03 | locus YCL069W, strain vba3, hits give low values 1.02 | locus YCR088W, strain abp1, hits give low values 1.03 | locus YDL005C, strain med2, hits give low values 1.02 | locus YDL035C, strain GPR1, hits give low values 0.983 | locus YDL040C, strain nat1, hits give low values 1.02 | locus YDL074C, strain BRE1, hits give low values 0.975 | locus YDL101C, strain DUN1, hits give low values 1.03 | locus YDL185W, strain tfp1, hits give low values 1.03 | locus YDL192W, strain arf1, hits give low values 1.02 | locus YDR001C, strain nth1, hits give low values 1.04 | locus YDR069C, strain doa4, hits give low values 1.04 | locus YDR101C, strain arx1, hits give low values 1.01 | locus YDR137W, strain rgp1, hits give low values 1.02 | locus YDR159W, strain sac3, hits give low values 1 | locus YDR162C, strain NBP2, hits give low values 1.02 | locus YDR195W, strain ref2 1.04 | locus YDR297W, strain sur2, hits give low values 1.02 | locus YDR318W, strain mcm21, hits give low values 1.02 | locus YDR334W, strain swr1, hits give low values 1.01 | locus YDR335W, strain msn5, hits give low values 1.01 | locus YDR388W, hits give low values 1.01 | locus YDR392W, strain spt3, hits give low values 0.988 | locus YDR502C, strain sam2, hits give low values 1.02 | locus YEL003W, strain gim4, hits give low values 1.02 | locus YEL037C, strain rad23, hits give low values 1.02 | locus YEL061C, strain CIN8 (second series), hits give low values 1.03 | locus YEL061C, strain CIN8, hits give low values 1 | locus YER002W, strain NOP16, hits give low values 1 | locus YER015W, strain faa2, hits give low values 1.03 | locus YER016W, strain bim1, hits give low values 1.02 | locus YER110C, hits give low values 1.02 | locus YER111C, strain swi4, hits give low values 1.03 | locus YER155C, strain BEM2 (second series), hits give low values 1.05 | locus YER155C, strain BEM2, hits give low values 1.01 | locus YER167W, strain BCK2, hits give low values 1 | locus YFR010W, strain ubp6, hits give low values 1.01 | locus YGL078C, strain dbp3, hits give low values 1.01 | locus YGL086W, strain mad1, hits give low values 1.01 | locus YGL167C, strain pmr1, hits give low values 1.04 | locus YGL173C, strain kem1, hits give low values 1.04 | locus YGL227W, strain vid30, hits give low values 1.03 | locus YGL240W, strain doc1, hits give low values 1.05 | locus YGL248W, strain PDE1, hits give low values 1.01 | locus YGL253W, strain hxk2, hits give low values 1 | locus YGR135W, strain pre9, hits give low values 0.987 | locus YGR229C, strain SMI1, hits give low values 0.994 | locus YGR252W, strain gcn5, hits give low values 0.896 | locus YHR013C, strain ard1, hits give low values 0.998 | locus YHR027C, strain rpn1, hits give low values 1.02 | locus YHR030C, strain SLT2, hits give low values 1.01 and 1 | locus YHR079C, strain IRE1 (second series), hits give low values 1.01 | locus YHR079C, strain IRE1, hits give low values 1 | locus YHR094C, strain hxt1, hits give low values 1.01 | locus YHR129C, strain ARP1, hits give low values 1.02 | locus YHR142W, strain chs7, hits give low values 1.02 | locus YHR200W, strain rpn10, hits give low values 1.02 | locus YIL066C, strain RNR3, hits give low values 1.02 | locus YIL073C, strain SPO22, hits give low values 1 | locus YIL125W, strain kgd1, hits give low values 1.01 | locus YIR030C, strain dcg1, hits give low values 1.02 | locus YJL092W, strain hpr5, hits give low values 1.01 | locus YJL095W, strain BCK1 (second series), hits give low values 1.03 | locus YJL095W, strain BCK1, hits give low values 0.962 and 1.01 | locus YJL115W, strain asf1, hits give low values 1.02 | locus YJL129C, strain trk1, hits give low values 1.04 | locus YJL134W, strain LCB3, hits give low values 1 | locus YJL154C, strain vps35, hits give low values 1.01 | locus YJL164C, strain tpk1, hits give low values 0.995 | locus YJL166W, strain qcr8, hits give low values 1.04 | locus YJL168C, strain set2, hits give low values 1.02 | locus YJL187C, strain SWE1 (second series), hits give low values 1.01 | locus YJL187C, strain SWE1, hits give low values 1.02 | locus YJR043C, strain POL32, hits give low values 1.02 | locus YJR066W, strain TOR1, hits give low values 0.959 | locus YJR075W, strain HOC1, hits give low values 1.02
